Experiment [1] is described as follows: Nuclear factor erythroid 2-related factor 2/antioxidant responsive element (Nrf2/ARE) small molecule agonists: qHTS cell viability counter screen in human keratinocytes (AID 1919968; active = well fitted curve in the direction sought with a large enough effect in the repeat runs; an effect the other way counts as inactive or inconclusive; note: nearly all actives have a fitted effect of over 55% in size; note: potency is the fitted concentration of half-maximal effect). The gist of the method:
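Viability counter-screen: KeratinoSens reporter cells, DMSO-delivered compounds, 23 h at 37 C, CellTiter-Fluor fluorescence.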
For orientation: In qHTS, concentration-response curves come from the screen itself.

Experiment [2] in a line: Nuclear factor erythroid 2-related factor 2/antioxidant responsive element (Nrf2/ARE) small molecule agonists: luciferase reporter gene qHTS assay in human keratinocytes (AID 1919969). Note: nearly all actives have a fitted effect of over 35% in size. Note: potency is the fitted concentration of half-maximal effect. Background: A reporter such as luciferase makes a cellular process visible.
Experiment [3] has as its target Gonadotropin-releasing hormone receptor (Homo sapiens) (UniProt P30968). As to the kind of experiment: Human gonadotropin-releasing hormone receptor (GnRHR) small molecule agonists, calcium flux assay in GnRHR-HEK293 cells (AID 1920063). Note: nearly all actives have a fitted effect of over 35% in size. The method in brief: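 Tox21-format agonist screen using human GnRHR-expressing HEK293 cells and a fluorescent calcium dye; kinetic 3-min fluorescence reading after compound addition, 15-point concentration series run in triplicate.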
A general note: Calcium assays in cells follow changes in intracellular calcium, usually with a dye or a luminescent sensor.

The target in experiment [4] is KiSS-1 receptor (Homo sapiens) (UniProt Q969F8). In words: Human kisspeptin (KISS1R) small molecule agonists, calcium flux assay in KISS1R-HEK293 cells (AID 1920064; active = well fitted curve in the direction sought with a large enough effect in the repeat runs; an effect the other way counts as inactive or inconclusive). The gist of the method: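 Intracellular calcium mobilization in KISS1R-HEK293 cells was recorded by fluorescence (Ex/Em 480/540) for 3 min following compound addition to cells pre-loaded 1 h with calcium dye.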

A short description of experiment [5]: G protein-coupled receptor (GPCR) small molecule agonists, calcium flux assay: HEK293 wild type cell line counter screen (AID 1920065). The gist of the method:
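In this agonist-mode screen, ATP is the positive control and DMSO the vehicle. Cells grow 18 h before a 1 h dye incubation at 37 C; signal is taken at Ex/Em 480/540 over 3 min.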

Experiment [6] in a line: p53 small molecule agonists, cell-based qHTS assay with human liver microsomes (AID 1963577).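 Note: p53 response element beta-lactamase reporter cells with liver microsomes plus NADPH.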 The method in brief:
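HLM-supplemented p53RE-bla reporter assay: 16 h compound exposure at 37 C, microsomes and NADPH each 0.5 mg/mL final, read by fluorescence intensity.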

Experiment [7] can be described thus: p53 small molecule agonists, cell-based qHTS assay with rat liver microsomes (AID 1963578). The method in brief:
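Quantitative HTS of the Tox21 10K library: p53RE-bla cells, rat liver microsomes plus NADPH at 0.5 mg/mL final each, 16 h at 37 C, beta-lactamase fluorescence detection.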

Experiment [8] is described as follows: p53 small molecule agonists, cell-based qHTS assay with human liver microsomes: qHTS cell viability counter screen (AID 1963579). Note: nearly all actives have a fitted effect of over 45% in size. The method in brief:
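Viability of p53RE-bla cells is measured as CellTiter-Glo luminescence following a 16 h, 37 C incubation with compound, liver microsomes from human donors and NADPH.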

Experiment [9] can be described thus: p53 small molecule agonists, cell-based qHTS assay with rat liver microsomes: qHTS cell viability counter screen (AID 1963580). Note: nearly all actives have a fitted effect of over 45% in size. The method in brief:
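Viability is assessed in parallel with the p53 reporter read: HCT-116 p53RE-bla cells receive compounds plus rat microsomes and NADPH (0.5 mg/mL final apiece), incubate 16 h at 37 C, and then CellTiter-Glo luminescence is recorded.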

The nature of experiment [10]: p53 small molecule agonists, cell-based qHTS assay: qHTS cell viability counter screen (AID 1963581). Note: nearly all actives have a fitted effect of over 45% in size. The method in brief: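 Compounds are pinned onto HCT-116 p53RE-bla cells and left 16 h at 37 C. Following the reporter FRET read, ATP is quantified by CellTiter-Glo luminescence after 30 min at room temperature.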
Experiment [11] can be described thus: p53 small molecule agonists, cell-based qHTS assay (AID 1963582; active = well fitted activation curve with a large enough effect in the signal ratio in the repeat runs, not every such curve was filed as active; the % refers to the signal ratio). The method in brief: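 Agonist activity was scored from beta-lactamase FRET fluorescence in p53RE-bla cells treated 16 h at 37 C with compounds in DMSO, substrate incubation being 2 h at room temperature.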
The target of experiment [12] is 5-hydroxytryptamine receptor 2A (Homo sapiens) (UniProt P28223). In words: 5-hydroxytryptamine receptor 2A (HTR2A) small molecule antagonists, cell-based qHTS assay (AID 1963586). Note: nearly all actives have a fitted effect of over 45% in size. Note: potency is the fitted concentration of half-maximal effect. The method in brief:
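Antagonist-mode intracellular calcium assay: DOI (4 nM) added after 5 min compound pre-incubation at room temperature to dye-loaded HTR2A-CHO cells. Fluorescence followed for 3 min, sampled every second.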

Experiment [13] has the same target. As to the kind of experiment: 5-hydroxytryptamine receptor 2A (HTR2A) small molecule agonists, cell-based qHTS assay (AID 1963587). Note: nearly all actives have a fitted effect of over 30% in size. Note: potency is the fitted concentration of half-maximal effect. The gist of the method:
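CHO cells stably expressing human HTR2A, plated 18 h, loaded with calcium dye 1 h at 37 C. Agonist mode: compounds added and intracellular calcium fluorescence recorded kinetically for 2 min at 1 sec intervals.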

For experiment [14], the target named is Muscarinic acetylcholine receptor M1 (Homo sapiens) (UniProt P11229). As to the kind of experiment: Cholinergic receptor muscarinic 1 (CHRM1) small molecule agonists, cell-based qHTS assay (AID 1963589). Note: nearly all actives have a fitted effect of over 35% in size. The gist of the method: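 Stable CHRM1-CHO cells (human receptor) were incubated 18 h, dye-loaded for 1 h at 37 C and exposed to test compounds for agonist activity, with calcium-dependent fluorescence followed kinetically.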

Experiment [15] addresses D(2) dopamine receptor (Homo sapiens) (UniProt P14416). In words: Dopamine D2 receptor (DRD2) small molecule agonists, cell-based qHTS assay (AID 1963594). Note: nearly all actives have a fitted effect of over 35% in size. The gist of the method:
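HEK293 cells stably expressing human DRD2, pre-treated with PDE inhibitor Ro20-1724 (0.1 mM final) and compound 10 min at room temperature, then stimulated with NKH477 (200nM […]) for 30 min. cAMP read by HTRF (665/620 nm).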

Experiment [16] can be described thus: cAMP Responsive Elements (CRE) small molecule agonists, cell-based qHTS assay (AID 1963590). The gist of the method: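 FRET-based beta-lactamase readout (LiveBLAzer B/G, 2 h RT) quantified CRE activation in HEK 293T CRE-bla cells after 3 h treatment with DMSO-dissolved compounds.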
Experiment [17] is described as follows: cAMP Responsive Elements (CRE) small molecule antagonists, cell-based qHTS assay (AID 1963591; active = well fitted inhibition curve with a large enough effect in the signal ratio in the repeat runs, not every such curve was filed as active; the % refers to the signal ratio). The gist of the method:
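qHTS in CRE-bla HEK 293T cells: compound in DMSO, then 0.25 uM NKH477 (final), 3 h at 37 °C/5% CO2; beta-lactamase FRET read-out after 2 h substrate incubation.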

In experiment [18] the target is Beta-2 adrenergic receptor (Homo sapiens) (UniProt P07550). As to the kind of experiment: Adrenergic beta2 receptor (ADRB2) small molecule antagonists, cell-based qHTS assay (AID 1963592). Note: series mostly up to about 92 µM; nearly all actives have a fitted effect of over 50% in size. The method in brief:
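Cells (CHO, stable ADRB2 overexpression) incubated 18-20hr at 37C; compounds added from DMSO; agonist mix (1nM isoproterenol, 100uM IBMX, 25uM Ro-20-1724) added; 0.5hr RT; d2-cAMP and anti-cAMP-cryptate added; 1hr RT; 665/615 nm read.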

For experiment [19], the target named is D(2) dopamine receptor (Homo sapiens) (UniProt P14416). In words: Dopamine D2 receptor (DRD2) small molecule antagonists, cell-based qHTS assay (AID 1963595; active = well fitted inhibition curve with a large enough effect in the signal ratio in the repeat runs, with a control signal flat; the % refers to the signal ratio). The gist of the method:
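In this cell-based antagonist screen, compounds act for 10 min at room temperature before a 30 min challenge with 12 nM quinpirole and 200 nM NKH477. cAMP is quantified by HTRF competition in DRD2-HEK293 cells containing 0.1 mM Ro20-1724.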

Experiment [20] deals with Muscarinic acetylcholine receptor M1 (Homo sapiens) (UniProt P11229). As to the kind of experiment: Cholinergic receptor muscarinic 1 (CHRM1) small molecule antagonists, cell-based qHTS assay (AID 1963588). Note: nearly all actives have a fitted effect of over 40% in size. The gist of the method:
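CHRM1-CHO calcium-flux assay, antagonist mode. Cells were seeded 18 h, dye-loaded 1 h at 37 C and given compound for 5 min at RT, then acetylcholine was added at 50nM. FDSS fluorescence was read 3 min; 15 concentrations, three runs.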

Consider eleven compounds from PubChem BioAssay (Tox21).

A number with no mark means an inactive call. Records with an inconclusive call do not appear. Calls of active or inactive are those of the source. Unless noted, calls come from the whole dose curve.

Gonadotropin-releasing hormone receptor (Homo sapiens), sequence (P30968 whole entry, looked up): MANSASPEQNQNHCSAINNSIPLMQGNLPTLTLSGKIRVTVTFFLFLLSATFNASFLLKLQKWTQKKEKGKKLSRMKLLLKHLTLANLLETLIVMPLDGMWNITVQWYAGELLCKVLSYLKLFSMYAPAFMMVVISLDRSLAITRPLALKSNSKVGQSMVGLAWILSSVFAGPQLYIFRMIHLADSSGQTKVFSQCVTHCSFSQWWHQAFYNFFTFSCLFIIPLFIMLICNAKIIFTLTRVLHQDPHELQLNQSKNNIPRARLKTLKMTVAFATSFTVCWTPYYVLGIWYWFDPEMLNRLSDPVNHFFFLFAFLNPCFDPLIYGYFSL
D(2) dopamine receptor (Homo sapiens), sequence (P14416 whole entry, looked up): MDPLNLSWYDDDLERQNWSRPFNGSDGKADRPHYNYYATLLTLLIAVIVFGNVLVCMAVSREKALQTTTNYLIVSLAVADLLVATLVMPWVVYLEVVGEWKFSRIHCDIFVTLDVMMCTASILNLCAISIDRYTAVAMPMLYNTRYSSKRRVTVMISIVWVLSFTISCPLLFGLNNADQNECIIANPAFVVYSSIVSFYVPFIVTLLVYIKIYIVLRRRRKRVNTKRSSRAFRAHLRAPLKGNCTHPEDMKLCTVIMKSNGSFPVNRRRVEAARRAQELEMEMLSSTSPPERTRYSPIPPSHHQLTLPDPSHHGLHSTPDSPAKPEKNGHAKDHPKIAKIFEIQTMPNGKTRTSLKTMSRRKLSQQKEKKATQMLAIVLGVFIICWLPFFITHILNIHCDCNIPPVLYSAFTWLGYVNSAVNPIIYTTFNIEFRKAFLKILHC
Muscarinic acetylcholine receptor M1 (Homo sapiens), sequence (P11229 whole entry, looked up): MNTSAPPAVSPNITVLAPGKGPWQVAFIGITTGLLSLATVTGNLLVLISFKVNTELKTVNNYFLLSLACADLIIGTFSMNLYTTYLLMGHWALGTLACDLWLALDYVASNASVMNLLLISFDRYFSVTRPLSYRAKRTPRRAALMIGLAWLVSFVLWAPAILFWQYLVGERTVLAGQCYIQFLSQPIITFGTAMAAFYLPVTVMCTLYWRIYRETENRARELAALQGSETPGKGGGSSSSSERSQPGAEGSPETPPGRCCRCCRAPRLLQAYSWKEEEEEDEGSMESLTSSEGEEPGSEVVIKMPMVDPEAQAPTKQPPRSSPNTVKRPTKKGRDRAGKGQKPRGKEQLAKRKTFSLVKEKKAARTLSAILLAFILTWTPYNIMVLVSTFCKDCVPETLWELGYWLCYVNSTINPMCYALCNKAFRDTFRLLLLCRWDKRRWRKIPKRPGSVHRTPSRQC
5-hydroxytryptamine receptor 2A (Homo sapiens), sequence (P28223 whole entry, looked up): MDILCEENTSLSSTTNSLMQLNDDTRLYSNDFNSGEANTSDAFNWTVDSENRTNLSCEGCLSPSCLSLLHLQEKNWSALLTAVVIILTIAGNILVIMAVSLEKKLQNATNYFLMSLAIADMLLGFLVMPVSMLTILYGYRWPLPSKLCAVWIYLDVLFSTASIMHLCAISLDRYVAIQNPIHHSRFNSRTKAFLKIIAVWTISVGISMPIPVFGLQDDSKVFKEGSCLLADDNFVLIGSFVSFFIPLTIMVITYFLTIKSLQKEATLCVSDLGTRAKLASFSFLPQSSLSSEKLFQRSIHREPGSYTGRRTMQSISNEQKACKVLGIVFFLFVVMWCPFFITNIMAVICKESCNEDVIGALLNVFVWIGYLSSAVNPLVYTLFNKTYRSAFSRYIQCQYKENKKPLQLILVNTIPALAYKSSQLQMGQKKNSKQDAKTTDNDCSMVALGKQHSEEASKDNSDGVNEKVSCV
Beta-2 adrenergic receptor (Homo sapiens), sequence (P07550 whole entry, looked up): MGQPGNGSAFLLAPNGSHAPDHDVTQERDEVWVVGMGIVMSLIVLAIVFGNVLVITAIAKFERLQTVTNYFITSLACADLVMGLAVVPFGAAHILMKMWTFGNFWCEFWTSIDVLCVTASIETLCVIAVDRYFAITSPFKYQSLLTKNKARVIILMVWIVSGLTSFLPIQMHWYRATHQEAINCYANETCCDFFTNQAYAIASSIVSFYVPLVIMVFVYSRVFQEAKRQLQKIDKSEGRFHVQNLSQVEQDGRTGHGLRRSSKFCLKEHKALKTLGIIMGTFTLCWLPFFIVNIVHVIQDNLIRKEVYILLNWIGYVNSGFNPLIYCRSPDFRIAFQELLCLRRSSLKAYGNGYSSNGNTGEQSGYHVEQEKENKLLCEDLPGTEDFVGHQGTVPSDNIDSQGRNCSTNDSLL
KiSS-1 receptor (Homo sapiens), sequence (Q969F8 whole entry, looked up): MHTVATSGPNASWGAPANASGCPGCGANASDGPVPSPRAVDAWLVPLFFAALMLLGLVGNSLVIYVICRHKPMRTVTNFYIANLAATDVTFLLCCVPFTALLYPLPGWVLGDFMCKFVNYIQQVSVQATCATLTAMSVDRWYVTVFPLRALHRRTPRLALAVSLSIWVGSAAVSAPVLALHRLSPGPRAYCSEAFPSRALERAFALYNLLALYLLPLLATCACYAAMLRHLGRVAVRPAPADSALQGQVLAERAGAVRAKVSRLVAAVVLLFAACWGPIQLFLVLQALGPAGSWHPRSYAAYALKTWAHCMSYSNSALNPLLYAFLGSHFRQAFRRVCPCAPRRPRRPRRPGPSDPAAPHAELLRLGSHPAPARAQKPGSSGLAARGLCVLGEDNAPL

`COc1cc2c(cc1OC)C(C(C(=O)N(CCc1ccc(OC)c(OC)c1OC)CCc1ccc(OC)c(OC)c1OC)c1ccccc1)=NCC2` (stereo unspecified): the Potency result in experiment [1], in experiment [2], in experiment [3], in experiment [6], in experiment [7] and in [8] was “inactive” throughout. Further, the Potency entry in experiment [9], in [10], in experiment [11], in [12], in [14] and in experiment [15] was “inactive” throughout. Also, the outcome in [4] and in experiment [5] was inactive. In addition, the Potency in experiment [13] was 12 µM (active).
For `CCCCCCC(=O)OCC`, the Potency entry in [1], in experiment [2], in experiment [3], in experiment [6], in [7] and in experiment [8] was “inactive” in each case. For the same compound, the Potency entry in experiment [9], in experiment [10], in experiment [11], in [12], in [13] and in [14] was “inactive” each time. Also, the Potency entry in experiment [16], in experiment [17], in experiment [18] and in experiment [19] was “inactive” in each case. Moreover, the outcome in experiment [4] and in [5] was inactive.
Take `CCCCOC(=O)C(C)O` (stereo unspecified): the Potency result in experiment [1], in experiment [2], in experiment [3], in experiment [6], in experiment [7] and in experiment [8] was “inactive” throughout. For the same compound, the Potency entry in experiment [9], in experiment [10], in experiment [11], in experiment [12], in [13] and in experiment [16] was “inactive” each time. Further, the Potency result in [17], in experiment [18], in [15] and in [19] was “inactive” each time. In addition, the outcome in [4] and in experiment [5] was inactive.
Regarding `Nc1ccc(C(=O)Oc2ccccc2)c(O)c1`, the Potency entry in [1], in experiment [2], in experiment [3], in experiment [6], in [7] and in experiment [8] was “inactive” each time. In addition, the Potency result in experiment [9], in experiment [10], in experiment [11], in experiment [12], in experiment [13] and in experiment [14] was “inactive” in each case. Moreover, the Potency result in [16], in experiment [17], in experiment [15] and in [19] was “inactive” each time. Also, the outcome in [4] and in experiment [5] was inactive.
Turning to `CC(=O)SC[C@@H](Cc1ccccc1)C(=O)NCC(=O)OCc1ccccc1`, the Potency result in [1], in experiment [2], in [3], in experiment [6], in [7] and in experiment [8] was “inactive” in each case. Further, the Potency entry in experiment [9], in experiment [10], in experiment [11], in [12], in experiment [13] and in experiment [14] was “inactive” in each case. For the same compound, the Potency entry in experiment [16], in experiment [18], in experiment [15] and in experiment [19] was “inactive” in each case. The outcome in experiment [4] and in experiment [5] was inactive.
Regarding `CCCCCCCCCCOCC(O)CN` (stereo unspecified), the Potency in experiment [1] is 37.6 µM (active); in [12], 18.3 µM (active); in experiment [13] it was 9.52 µM (active). The Potency entry in experiment [2], in experiment [3], in [6], in [7], in experiment [8] and in experiment [9] was “inactive” in each case. Moreover, the Potency result in experiment [10], in [11], in [14], in [15] and in experiment [19] was “inactive” each time. The outcome in experiment [4] and in experiment [5] was inactive.
`CCOC(=O)COC(=O)c1ccccc1C(=O)OCC`: the Potency entry in experiment [1], in experiment [2], in [3], in experiment [6], in experiment [7] and in experiment [8] was “inactive” each time. In addition, the Potency entry in [9], in experiment [10], in [11], in experiment [12], in [13] and in experiment [14] was “inactive” throughout. Moreover, the Potency entry in experiment [18], in experiment [15] and in experiment [19] was “inactive” each time. The outcome in [4] and in experiment [5] was inactive.
Consider `CCC(Cc1ccccc1)(C(=O)c1ccc(N2CCOCC2)cc1)N(C)C` (stereo unspecified), for which the Potency entry in [1], in [3], in experiment [6], in experiment [7], in experiment [8] and in experiment [9] was “inactive” throughout. The Potency entry in [10], in experiment [11], in experiment [12], in experiment [13], in experiment [14] and in [18] was “inactive” in each case. Moreover, the Potency result in experiment [15] is “inactive”. For the same compound, in experiment [2], the Potency was 68.6 µM (active). The result in experiment [4] and in [5] was inactive.
On to `NCCOCCOCCN`, for which the Potency result in [1], in experiment [2], in experiment [3], in experiment [6], in [7] and in experiment [8] was “inactive” each time. For the same compound, the Potency result in experiment [9], in [10], in [11], in experiment [12], in experiment [13] and in [14] was “inactive” throughout. The Potency entry in [16], in [17], in experiment [18] and in experiment [19] was “inactive” each time. Further, the outcome in experiment [4] and in experiment [5] was inactive.
As to `CCCCCCCCN`, the Potency result in experiment [1], in [2], in experiment [3], in [6], in experiment [7] and in [8] was “inactive” in each case. The Potency result in experiment [9], in experiment [10], in [11], in experiment [12], in [20] and in [14] was “inactive” in each case. Besides, the Potency entry in [16], in [17], in experiment [18], in experiment [15] and in experiment [19] was “inactive” throughout. In addition, the outcome in experiment [4] and in experiment [5] was inactive.
Take `C/C(=N/NC(=O)c1ccncc1)C(=O)O`: the Potency entry in [1], in [2], in experiment [3], in experiment [6], in experiment [7] and in experiment [8] was “inactive” in each case. In addition, the Potency entry in experiment [9], in experiment [10], in experiment [11], in [12], in experiment [20] and in experiment [14] was “inactive” each time. Further, the Potency result in experiment [16], in experiment [18], in experiment [15] and in [19] was “inactive” in each case. The result in [4] and in experiment [5] was inactive.
